Source: PubChem BioAssay
CBFb-RUNX1 inh: blocks binding between human CBF-beta and RUNX1 | AlphaScreen CBFb-His/RUNX1-biotin binding, biochemical | Q01196+Q13951 | 230,000 tested, under 10 active | Potency, µM (titrated, usually from 59.8 µM), for the others: top-dose activity, negative = inhibition, usual class: inhibitors; also: % of control where 0% means no effect
Target sequence (Q01196 whole entry, looked up): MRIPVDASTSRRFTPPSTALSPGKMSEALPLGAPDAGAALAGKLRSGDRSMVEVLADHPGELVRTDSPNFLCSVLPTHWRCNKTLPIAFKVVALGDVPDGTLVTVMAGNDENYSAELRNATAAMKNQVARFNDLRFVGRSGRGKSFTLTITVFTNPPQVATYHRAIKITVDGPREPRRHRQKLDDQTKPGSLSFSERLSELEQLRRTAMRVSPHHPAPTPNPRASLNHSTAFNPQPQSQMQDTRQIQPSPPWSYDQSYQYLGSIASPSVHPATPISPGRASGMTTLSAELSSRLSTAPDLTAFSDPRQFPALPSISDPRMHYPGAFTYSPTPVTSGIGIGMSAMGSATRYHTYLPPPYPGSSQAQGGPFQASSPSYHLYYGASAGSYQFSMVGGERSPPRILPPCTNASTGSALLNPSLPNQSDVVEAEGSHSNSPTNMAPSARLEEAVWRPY
Target sequence (Q13951 whole entry, looked up): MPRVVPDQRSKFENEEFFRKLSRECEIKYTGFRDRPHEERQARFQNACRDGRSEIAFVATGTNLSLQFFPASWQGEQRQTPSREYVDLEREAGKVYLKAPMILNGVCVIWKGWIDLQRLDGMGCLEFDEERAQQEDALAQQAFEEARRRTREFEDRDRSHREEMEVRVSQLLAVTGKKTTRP
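Inhibition was taken as any reduction in AlphaScreen signal from the CBF-beta–RUNX1 pair (His and biotin tags, 30 nM each), measured after compound (15 min) and bead (90 min) incubations at room temperature.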
ALDH1A1 inh: ALDH1A1 (human) enzyme inhibition | hit rate 7.3% among 220,000 | Purified ALDH1A1, NADH fluorescence, propionaldehyde substrate | P00352 | Potency, µM (top dose mostly 75.3 µM), for the others: at the highest dose activity, negative = inhibition, hits mostly inhibitors; active = well fitted inhibition curve with a large enough effect, not every such curve was filed as active; inconclusive = small, poorly fitted or top-dose-only effect, or another doubt; inactive = no such curve, though single readings can be large or run the other way;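 also: potency is read from the fitted curve at half-maximal effect; plate controls were no enzyme wells and a reference inhibitor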
PNC assembly inh: perinucleolar compartment assembly inhibition. PC3M PTB-GFP, PNC prevalence imaging, 16 h; hits give low values. hit rate 3.1% among 140,000. activity change (PNC), negative = inhibition, % at 10 µM;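 active = readout at or below -70, meaning at least 70% loss of cells showing the perinucleolar compartment, a nuclear body marking cancer cells; inconclusive = readout between -30 and a set limit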;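 also: plate controls were DMSO wells for no effect and camptothecin positive control wells for full effect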
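Compounds are pinned in duplicate onto adhered PC3M cells stably expressing GFP-tagged PTB and incubated 16 h at 37 C. Cells are then fixed, nuclei stained with Hoechst, and PNC-positive cells counted.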
HTT aggregate: mutant huntingtin aggregation inhibition; PC12 HttQ103-GFP aggregates, Acumen cytometry, 40 h; Potency, µM (highest dose often 46.1 µM), for the others: top-dose activity change, negative = inhibition, actives largely listed as inhibitors; hit rate 1.1% among 220,000; AID 1688; also: potency is read from the fitted curve at half-maximal effect; % is scaled to controls: 0 for no effect and ±100 for the full control effect; nearly all actives have a fitted effect of over 60% in size
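PC12 cells stably carrying ecdysone-inducible HTT exon 1 Q103–GFP were induced with tebufenozide (100 nM final) and treated with library compounds in titration. GFP aggregates in lysates were counted by laser scanning cytometry.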
HTT cytoprotect: protects HTT-Q103 PC12 cells, measured by ATP; hit rate 0.14% among 230,000; Potency, µM (top dose mostly 56.4 µM), for the others: cytoprotection (ATP increase), usual class: activators; PC12 HTT-Q103 induced, cytoprotection, ATP luminescence, 40 h; AID 1471; also: potency is read from the fitted curve at half-maximal effect; % of control where 0% means no effect; nearly all actives have a fitted effect of over 45% in size
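Cells were plated at 1500 per well in phenol red-free DMEM with 5% equine and 5% calf serum. Tebufenozide (100 nM final) and compounds were added, then ATPlite reagent, and luminescence was read.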
HPGD block: blocks human HPGD enzyme activity; purified HPGD, NADH fluorescence kinetic, PGE2 substrate; Potency, µM, for the others: at the highest dose activity change, negative = inhibition, usual class: inhibitors; hit rate 4.3% among 150,000; AID 894; active = well fitted inhibition curve with a large enough effect, not every such curve was filed as active; inconclusive = small, poorly fitted or top-dose-only effect, or another doubt; inactive = no such curve, though single readings can be large or run the other way; also: potency is read from the fitted curve at half-maximal effect; % is scaled to controls: 0 for no effect and ±100 for the full control effect
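NADH formation kinetics: reaction with 30 uM PGE2 and 1 mM NAD+ (final), 20 nM enzyme, Tris-HCl pH 8 with Tween 20, after 15 min compound preincubation at room temperature. Fluorescence change, last versus first of five reads.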
* hit, by the source's call; ? = inconclusive; nt = not tested or not shown; ! = not active in a repeat; [ ] = remark or other dose. Compounds with a hit are over-represented: about 11% of the library has one in this group of screens. Unless noted, calls follow the shape of the dose curve; as a rule, active = well fitted curve in the direction sought with a large enough effect; inconclusive = small, poorly fitted or top-dose-only effect, or another doubt; inactive = no such curve, though single readings can be large; an effect the other way counts as inactive or inconclusive.

SMILES	CBFb-RUNX1 inh	ALDH1A1 inh	PNC assembly inh	HTT aggregate	HTT cytoprotect	HPGD block
Cc1ccc(S(=O)(=O)NCCSCc2ccco2)cc1	1%	20µM*	nt	3%[9.22 µM]	9%[10 µM]	nt
O=C(O)c1ccccc1SC1CC(=O)N(c2cccc3ccccc23)C1=O (stereo not drawn)	8%	nt	nt	8%[9.22 µM]	8%[10 µM]	nt
N#Cc1cc2c(nc1SCc1ccccc1)CCCCC2	4%	8%	-1	11%	-22%	-8%
Cc1sc2nc(COC(=O)CNC(=O)c3ccc(C(C)(C)C)cc3)[nH]c(=O)c2c1C	3%	8.9µM*	26	9%	21%[10 µM]	-20%
Cc1ccc([N+](=O)[O-])cc1NC(=O)C(Sc1ccccc1)c1ccccc1 (stereo not drawn)	-5%	-13%	-2	-11%	11%[10 µM]	-5%
O=C(N[C@H](CO)[C@H](O)c1ccc([N+](=O)[O-])cc1)C(Cl)Cl	7%[21.7 µM]	14µM*!	nt	nt	-24%[1.9 µM]	-11%
CN1CCNC(=O)C1CC(=O)NCC1(c2ccccc2)CCCCC1 (stereo not drawn)	-1%	16µM*	nt	-18%[9.22 µM]	-22%[10 µM]	nt
COc1ccc([N+](=O)[O-])cc1C(=O)Nc1ccc(OCC(=O)N2CCOCC2)cc1	0%	?	17	-8%	-5%[10 µM]	-15%
O=[N+]([O-])c1ccccc1/C=N/n1c(-c2cccnc2)n[nH]c1=S	-1%	?	-22	-9%	nt	?
CCc1cccc(CC)c1NC(=O)CSc1nc2ccc(N3C(=O)C4C5C=CC(C5)C4C3=O)cc2s1 (stereo not drawn)	-1%	?	0	-32%	-23%	8.9µM*
N#CC1(C#N)CC(C=O)=C(N)C1(C#N)CC(=O)C12CC3CC(CC(C3)C1)C2 (stereo not drawn)	-4%	18µM*	18	-4%	3%[10 µM]	-2%
COc1ccc(CN[C@H](C)C(=O)O)cc1	nt	7%[13.5 µM]	nt	nt	8%[10 µM]	4%
CC1CC(C)CN(S(=O)(=O)c2ccc(C(=O)NCCCn3ccnc3)cc2)C1 (stereo not drawn)	3%	1%	?	7.9µM*	-125%	-13%
O=P(O)(O)C(O)(Cn1ccnc1)P(=O)(O)O	-9%	-1%	nt	12%	-37%	0%
Nc1nc(NCc2ccco2)nc(N2CCCCCC2)c1[N+](=O)[O-]	?	1.6µM*	-11	-22%	-11%[10 µM]	-10%
NNC(=O)c1cc(-c2ccc(O)cc2)nc2ccc(Br)cc12	12%	14µM*	nt	-1%[9.22 µM]	-2%[10 µM]	nt
Cc1ccc(-n2c(C)cc(/C=N/NC(=O)Cn3c4ccccc4c(=O)c4ccccc43)c2C)cc1	-24%	?	0	25%	6%[10 µM]	?
COC(=O)/C(=C\c1c(OC)cc(OC)cc1OC)C(=O)c1ccc2c(c1)OCO2	-6%	nt	nt	nt	nt	nt
O=C1CCC[C@@H]2CC(NCc3ccc(Cl)c(Cl)c3)C[C@@H]3CCN1[C@H]23 (stereo partly drawn)	22%[89.1 µM]	6%	nt	nt	-16%	-7%
O=C(O)COc1ccc(/C=N/NC(=O)COc2nsnc2N2CCOCC2)cc1	5%	?	nt	10%[9.22 µM]	8%[10 µM]	nt
C=CCn1c(-c2ccc(OC)cc2)nc2ccccc21	6%	?	-2	11µM*	-28%[10 µM]	?
C=CC[n+]1c(-c2ccc(OC)cc2)csc1NNC(=O)Nc1ccccc1	-7%	?	20	10µM*	28%	-14%
CCCc1cc(=O)n2[nH]c(Cc3ccccc3)nc2n1	2%	11%	19	-10%	17%[0.074 µM]	-14%
CC1CCCC(C)N1C(=O)COc1ccc([N+](=O)[O-])cc1Cl (stereo not drawn)	-6%	-4%	nt	18%	-23%	nt
C=CCN(CC=C)CCOc1ccc2ccccc2c1	2%	-5%	nt	11%	-23%	nt
SMILES	CBFb-RUNX1 inh	ALDH1A1 inh	PNC assembly inh	HTT aggregate	HTT cytoprotect	HPGD block
O=C(c1ccc(Cl)c([N+](=O)[O-])c1)N1CCN(Cc2ccc3c(c2)OCO3)CC1	-1%	19µM*	nt	-1%	18%	nt
c1cncc(-c2nc(-c3ccco3)cs2)c1	-23%	1.3µM*	9	-2%	-16%	?
CSC1=N/C(=C\c2c(F)cccc2Cl)C(=O)S1	-2%	-9%	59	-8%	-6%[10 µM]	4.5µM*
O=[N+]([O-])c1ccc(Nc2nc(NCCO)nc(N3CCCC3)n2)cc1	-2%	1.6µM*	nt	-4%	-33%	nt
N#Cc1ccc(CN2CC[C@@]3(CCCN(S(=O)(=O)c4ccccc4)C3)C2)cc1	nt	-8%	nt	nt	9%	-6%
Cc1nnc(NC(=O)Nc2cccc(Cl)c2)s1	6%	7%	0	?	-1%[10 µM]	-4%
COC(=O)CN1C(=S)N(c2ccc(OC)cc2)C(=O)/C1=C/c1ccc(N2CCOCC2)cc1	-13%	?	nt	?	-37%	nt
CC(C)CC(NS(=O)(=O)c1cccc(C(=O)O)c1)C(=O)O (stereo not drawn)	4%	7%	nt	-11%	-12%	nt
c1ccc2sc(Nc3nc4cc5c(cc4s3)OCO5)nc2c1	-3%	?	-124*	-4%	nt	?
Cc1ccc(CNC(=O)[C@H](C)[C@H]2C[C@]2(C)[C@H](NC(=O)OCc2ccccc2)c2ccccc2)c(F)c1F	8%	3.2µM*	nt	nt	22%	-34%
CCOC(=O)C1=C[C@@H](C(=O)OCC)[C@@H]2C3=C(C(=O)C2(C)C)[C@H](c2ccccc2)[C@@H]2C(=O)N(c4ccccc4)C(=O)[C@@H]2[C@@H]3C1	-16%	nt	nt	nt	nt	nt
O=c1[nH]n2c(=O)c3c([nH]c2c1N=Nc1cccc(Cl)c1)CCC3	0%	?	?	13%	nt	7.1µM*
CC(C)CO/N=C1/[C@H]2O[C@@H]2[C@@H](O)[C@H]2[C@H]1CCn1c(=O)n(-c3ccccc3)c(=O)n12	8%[13.1 µM]	10%[13.5 µM]	nt	nt	-2%[10 µM]	nt
CCN(CC)C(=O)c1sc(N)c(C#N)c1C	2%	?	-95*	-13%	-13%	-13%
O=C(NCc1ccco1)c1c(F)cccc1Cl	12%	-9%	-19	-16%	0%[0.074 µM]	14µM*
CC(=O)c1c(C)[nH]c(C(=O)NCc2ccccn2)c1C	-2%	3%	23	-7%	nt	-6%
NC(=S)N=Nc1c(O)n(Cc2ccc(F)cc2)c2ccccc12	-1%	1.4µM*	50	34%	-22%[10 µM]	nt
CCCCCCCCCCCCCC(=O)OC(C)C	nt	nt	nt	31%	?	nt
COc1cccc(-n2c(COc3ccc(C)cc3)nnc2SCC(=O)O)c1	10%	-14%	51	11%	-11%[10 µM]	25µM*
CCCCNc1nc2ccccc2n1CC(=O)N1CCc2ccccc2C1	5%	9%	27	-4%	-29%	-1%
Cc1ccc(C)c(NC(=S)Nc2cccc3cnccc23)c1	-12%	8.9µM*	nt	13%	?	nt
O=C(CSc1nc2scc(-c3ccco3)c2c(=O)n1-c1ccccc1)N1CCOCC1	0%	?	-18	-12%	-17%[0.074 µM]	-13%
O=C(c1ccc2nc(N3CCOCC3)sc2c1)N1CCCC1	6%	5%	0	?	-12%	14µM*
